From PubChem BioAssay
The list is not random: actives were taken first. Their share in the collection is about 1.9%.
ERK EGF inh: blocks ERK signaling stimulated by EGF; HEK293-V1b, EGF-stimulated phospho-ERK AlphaScreen; Potency, µM (series often up to 11.5 µM), inactives show at the highest dose activity change, negative = inhibition, most hits filed as inhibitors; 0.41% of 130,000 active; AID 1454;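 note: plate controls were stimulated vehicle wells for no effect and unstimulated vehicle basal for full effect; nearly all actives have a fitted effect of over 55% in size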
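Concentration-response of compounds against EGF-driven ERK phosphorylation in V1b-expressing HEK293 cells; 30 min preincubation, 5 min EGF, AlphaScreen detection; Normalized to DMSO basal and 25 nM EGF.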
HTT cytoprotect: protects HTT-Q103 PC12 cells, measured by ATP | PC12 HTT-Q103 induced, cytoprotection, ATP luminescence, 40 h | Potency, µM (highest dose often 56.4 µM), for inactives: cytoprotection (ATP increase), hits mostly activators | 0.14% of 230,000 active; note: % of control where 0% means no effect; nearly all actives have a fitted effect of over 45% in size
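Quantitative HTS on tebufenozide-induced (100 nM) PC12 cells expressing HTTQ103 exon 1–GFP; compounds tested as a concentration series; survival measured via cellular ATP.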
NPSR antag: neuropeptide S receptor (human) antagonism, cAMP. Q6W5P4. CHO-NPSR cells, cAMP TR-FRET, antagonist mode. Potency, µM (doses to about 38.3 µM), for inactives: at the highest dose activity change, negative = inhibition, hits mostly inhibitors. 1% of 220,000 active. AID 1461; note: % is set by controls: 0 for no effect and ±100 for the full control effect; nearly all actives have a fitted effect of over 50% in size
Target sequence (Q6W5P4 whole entry, looked up): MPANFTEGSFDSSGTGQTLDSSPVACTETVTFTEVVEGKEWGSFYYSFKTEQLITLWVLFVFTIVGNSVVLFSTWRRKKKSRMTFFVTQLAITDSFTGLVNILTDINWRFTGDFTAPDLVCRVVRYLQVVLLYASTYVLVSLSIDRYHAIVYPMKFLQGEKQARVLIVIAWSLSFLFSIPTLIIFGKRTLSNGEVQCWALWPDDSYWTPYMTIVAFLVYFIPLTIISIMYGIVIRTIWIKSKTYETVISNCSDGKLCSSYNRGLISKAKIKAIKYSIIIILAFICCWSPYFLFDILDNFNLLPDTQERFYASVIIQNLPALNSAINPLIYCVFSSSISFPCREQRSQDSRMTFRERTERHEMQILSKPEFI
HTT aggregate: inhibitors of mutant huntingtin aggregate formation in PC12 cells | PC12 HttQ103-GFP aggregates, Acumen cytometry, 40 h | Potency, µM (top dose mostly 46.1 µM), inactives show at the top dose activity change, negative = inhibition, usual class: inhibitors | 1.1% of 220,000 active; note: % is set by controls: 0 for no effect and ±100 for the full control effect; nearly all actives have a fitted effect of over 60% in size
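Using laser scanning cytometry, GFP-positive aggregates were counted after lysis of PC12 cells induced with 100 nM tebufenozide to express HTT exon 1 Q103–GFP. Compounds were tested in titration.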
IMPase Li inh: cell-permeable IMPase inhibitors with lithium potentiation; Potency, µM (doses to about 59.4 µM), for inactives: top-dose activity, negative = IMPase inhibition, hits mostly inhibitors; 0.35% of 210,000 active; CHO-M1 cells, IP1 TR-FRET (IP-One), carbachol + lithium;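 note: IP1 builds up when IMPase is blocked and the TR-FRET signal falls; plate controls were basal vehicle for no effect and high inhibitor control for full effect; nearly all actives have a fitted effect of over 50% in size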
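CHO cells stably expressing M1 receptor (2000/well) were cultured 16–30 h, then exposed to compounds with a small lithium addition for 30 min at 37C. IP1 was measured by TR-FRET competition; AC50 from Hill fits.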
* marks the source's active call; other numbers are inactive results; ? = inconclusive; / = no result shown; [ ] = dose if it differs, or a comment. Calls come from the whole dose curve; as a rule, active = well fitted curve in the direction sought with a large enough effect; inconclusive = small, poorly fitted or top-dose-only effect, or another doubt; inactive = no such curve, though single readings can be large; an effect the other way counts as inactive or inconclusive. Potency is the fitted concentration of half-maximal effect.

SMILES	ERK EGF inh	HTT cytoprotect	NPSR antag	HTT aggregate	IMPase Li inh
CN1c2ccccc2C(C)(C)C12C=Nc1c(ccc3ccccc13)O2 (centres undefined)	/	-12%	-17%[46.1 µM]	12%	16%[38.3 µM]
Cc1sc(NC(=O)c2ccco2)c(C(c2cccnc2)N2CCC(C)CC2)c1C (centres undefined)	/	-5%	13µM*	?	35%[38.3 µM]
CCCCOC(=O)Nc1ccc(S(=O)(=O)Nc2nc(C)cc(C)n2)cc1	/	6%	-5%[46.1 µM]	-9%	0%[38.3 µM]
CCNc1ncc2nc(-c3ccccc3)c(=O)n(CCc3ccccc3)c2n1	-6%	-12%	/	/	-27%
COCCN1C(=O)C(=O)/C(=C(/O)c2ccc(OC(C)C)cc2)C1c1cccnc1 (centres undefined)	/	21%[0.074 µM]	?	-6%	10µM*
CC(C)C[C@@H](CC(=O)N[C@@H](CCC(=O)O)CC(=O)O)NC(=O)[C@@H]1CCCC[C@H]1NC(=O)C[C@H](CCCN)NC(=O)C[C@H](CO)NC(=O)[C@@H]1CCCC[C@H]1N	-7%	?	/	/	3%
N#Cc1ccc(CS(=O)(=O)c2nc3ccccc3s2)cc1	-7%	?	/	/	10%
CC1=C(C(=O)OCc2ccc3c(c2)OCO3)C(c2ccccc2)NC(=O)N1 (centres undefined)	/	16%	-3%[46.1 µM]	2.8µM*	-4%[38.3 µM]
Cc1ccccc1N=Nc1ccc(O)c2ncccc12	?	-50%[10 µM]	-6%	2.5µM*	-5%
Cc1csc(NC(=O)c2cc3c(s2)CCC3)n1	/	-79%[10 µM]	6%[46.1 µM]	-5%	-2%[38.3 µM]
CCCn1nnnc1SCC(=O)NCc1ccc2c(c1)OCO2	/	-8%[10 µM]	-3%[7.67 µM]	0.016µM*	-7%[38.3 µM]
Cc1cccc(C(=O)N2CCN(c3ccc(C(F)(F)F)cn3)CC2)c1C	/	-3%	-11%[46.1 µM]	16µM*	33%[38.3 µM]
CC(=O)OC(C)(C)N=Nc1ccc(Br)cc1	/	1%[10 µM]	/	/	/
C=CCCCCCCCCC(=O)O	/	?	/	-18%	4%
N/C(=N\OC(=O)c1cccs1)c1ccc(Cl)cc1	-11%[57.5 µM]	8%[10 µM]	0%	25%[9.22 µM]	/
N#Cc1c(-c2ccc3c(c2)OCO3)ccn2nc(-c3cccc(C(F)(F)F)c3)nc12	/	-1%	-21%[46.1 µM]	?	13µM*
CCC1CCCCN1S(=O)(=O)c1ccc(C(=O)Nc2nnc(-c3cccs3)o2)cc1 (centres undefined)	-15%	28%[10 µM]	-3%[46.1 µM]	11µM*	2%
CCCOc1ccc(/C(O)=C2/C(=O)C(=O)N(CCCn3ccnc3)C2c2cccnc2)cc1 (centres undefined)	?	7%[10 µM]	-6%	18%[9.22 µM]	/
CCOc1ccc(N(CC(=O)Nc2ccc(C)c(C)c2)S(=O)(=O)c2c(C)noc2C)cc1	5%	18%[10 µM]	-19%[46.1 µM]	20µM*	11%
Cc1cc(C)c(S(=O)(=O)NCc2ccncc2)c(C)c1	/	35%	0%[46.1 µM]	6.3µM*	43%[38.3 µM]
O=c1c(-c2ccccc2)c(O)c2c(n1-c1ccccc1)CCCC2	1%	/	-4%	2%	9%
C=CCOc1cccc(C2C(C(=O)c3ccc(C)o3)=C(O)C(=O)N2Cc2ccncc2)c1 (centres undefined)	/	-26%	2%[46.1 µM]	?	11µM*
O=[N+]([O-])c1ccc(Oc2cccc(Br)c2)c2ccncc12	/	19%	-16%[46.1 µM]	-2%	27%[38.3 µM]
COc1ccc(-c2coc3cc(O[C@@H]4O[C@@H](CO)[C@@H](O)[C@@H](O)[C@H]4O)cc(O)c3c2=O)cc1	/	-23%	/	/	/
COc1ccc(/C(O)=C2/C(=O)C(=O)N(Cc3cccnc3)C2c2ccccn2)cc1 (centres undefined)	-10%	7%[10 µM]	10%	-12%	-20%
SMILES	ERK EGF inh	HTT cytoprotect	NPSR antag	HTT aggregate	IMPase Li inh
C/C=C1/C(=O)C[C@@H]2[C@H]3CCC4=CC(=O)CC[C@]4(C)[C@@H]3CC[C@]12C	/	3%	/	/	6%
O=c1c2c(nc3c(-c4cccc(Br)c4)c[nH]n13)CCCC2	/	-37%[10 µM]	-6%[46.1 µM]	3.5µM*	-2%
COc1ccc(OCC2Cc3c(-c4ccccc4)nc4c(c3CO2)CN(CCOc2ccccc2)CC4)cc1 (centres undefined)	/	5%[10 µM]	/	/	/
O=C(O)CCCCCCCCCCP(=O)(c1ccccc1)c1ccccc1	-6%[57.5 µM]	13%[10 µM]	?	14%[9.22 µM]	/
CC1CCCN(C(=O)CSc2cnc3ccccc3n2)C1 (centres undefined)	/	9%	?	20%	3.2µM*
O=C(NN1C(=O)/C(=C/c2ccc(O)c([N+](=O)[O-])c2)SC1=S)c1ccccc1Cl	-6%	13%	6.3µM*	-28%	1%
C=CCNc1nc(-c2sc(NC(=O)CC)nc2C)cs1	-4%	-19%[10 µM]	-7%[46.1 µM]	?	15%
CCCCc1nc2c(c3c1C[C@H](C)OC3)CN(C(=O)Nc1cccc(C#N)c1)CC2	/	-14%[10 µM]	/	/	6%
C/C=C(/C)C(=O)OC1C(OC(C)=O)[C@@]2(CO)C(O)C[C@@]3(C)C(=CCC4[C@@]5(C)CCC(OC6OC(C(=O)O)[C@@H](O[C@@H]7OC(CO)C(O)C(O)C7O)C(O)[C@H]6O[C@@H]6OC(CO)C(O)C(O)C6O)[C@](C)(CO)C5CC[C@@]43C)C2CC1(C)C (some centres undefined)	7%	-30%	/	/	2%
CCC(C)(C)n1nnnc1C(c1ccccc1)N1CCN(Cc2ccccc2)CC1 (centres undefined)	-6%	18%[10 µM]	6%	10%[9.22 µM]	9%
COc1cccc(NC(=O)CSc2nc3c(oc4ccccc43)c(=O)[nH]2)c1	2%	/	-16%	12%	-7%
COC(=O)c1c(NC(=O)c2ccc(OC(C)C)cc2)sc2c1CC(C)(C)NC2(C)C	28µM*	-23%[10 µM]	?	1%[9.22 µM]	20%
CCc1cc2c(=O)c(-c3cnn(-c4ccccc4)c3)c(C)oc2cc1OCC(=O)Nc1cccc(C)c1	7%	?	?	-5%	?
CCOc1ccc(CCNC(=O)CSc2nn(-c3ccc(C)c(Cl)c3)c(=S)s2)cc1OCC	-8%	7%[10 µM]	-19%[46.1 µM]	15%	10µM*
Cc1cccc(/C=N/Nc2ccc3ccccc3n2)c1	4%	-51%[10 µM]	?	?	23%
COc1ccc(/C=C2\N=C(c3ccccc3)N(c3ccc(C(=O)O)cc3)C2=O)cc1OC	-3%[57.5 µM]	10%[10 µM]	13µM*	-7%[9.22 µM]	/
O=C(NCCc1c[nH]c2ccccc12)C(=O)NCC(c1cccnc1)N1CCN(c2ccccc2)CC1 (centres undefined)	4%	/	2%	3.5µM*	2%
O=C1C2=CC[C@H]3C(=O)N(C[C@@H]4CCCO4)C(=O)[C@@H]3[C@@H]2[C@H](O)[C@@H]2O[C@H]12	/	1.4µM*	/	/	/
COc1ccccc1N1CCN(C(=O)CN(c2ccccc2OC)S(=O)(=O)c2ccccc2)CC1	/	-8%	-28%[46.1 µM]	5µM*	32%[38.3 µM]
Cc1cccc(NC2=C/C(=N/S(=O)(=O)c3cccs3)c3ccccc3C2=O)c1	8%	/	5µM*	14%	-7%
CC(C)c1c(C(=O)Nc2ccccc2)c(-c2ccccc2)c(-c2ccc(F)cc2)n1CC[C@@H](O)C[C@@H](O)CC(=O)O	/	92%	/	/	-8%
COc1ccc2c(c1)OC/C(=C\c1ccc(OC)c(O)c1)C2=O	?	6.3µM*	/	/	33%
Cc1ccccc1N1C(=O)CC(Sc2nnc(-c3ccccc3)o2)C1=O (centres undefined)	/	-96%	?	22µM*	10µM*
Cc1oc(-c2cccc(F)c2)nc1CN1CCCCC1CCn1cccn1 (centres undefined)	-3%	-16%[10 µM]	21%	-16%[9.22 µM]	11%
CN(C)S(=O)(=O)N1CCN(CC(O)COc2ccc3cc(Br)ccc3c2)CC1 (centres undefined)	/	-32%[0.074 µM]	4%[46.1 µM]	11µM*	-10%[38.3 µM]
Cc1ccc(S(=O)(=O)CC2CSc3nc4ccccc4n32)cc1 (centres undefined)	/	4µM*	25%[46.1 µM]	7.1µM*	39%[38.3 µM]
